# Laboratory results as given in PubChem BioAssay (NCI).
# This is part of a sample that, as a whole, favours compounds with a hit. Of some 83,000 tested, about 20% had one in any assay.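 Values shown are percent growth following 48 h exposure of cells in 96-well plates to a single concentration of compound; below 10 was considered active.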 Values without a mark were called inactive. Activity calls are given as the source filed them.
# System: HL-60(TB) leukemia
# Assay: NCI-60 one-dose screen, 48 h (100 = growth as untreated, 0 = no growth, -100 = all killed)
# Conditions: 10 µM unless noted
row,Compound,growth
1,Cc1ccc(C(=O)NN2C(=O)CSC2c2cccc([N+](=O)[O-])c2)cn1 (centres undefined),82.7%
2,CCN(CC)c1ccc(/C=C/C2=[N+](C)c3ccccc3C2(C)C)c(C)c1,-34.7% (active)
3,Cc1ccc2c(-c3cc(-c4ccccc4)nc(N)c3C#N)cc(=O)oc2c1,117%
4,O=C(CCCN1CCOCC1)Nc1ccc(Cn2nnc3c2C(=O)c2nnn(Cc4ccc(NC(=O)CCCN5CCOCC5)cc4)c2C3=O)cc1,-7.47% (active)
5,CCCCCCCCN(CCCCCCCC)CC(O)c1cc(-c2ccccc2)nc2ccc(OC)cc12 (centres undefined),-28.4% (active)
6,COc1cc2c(cc1OCCCN1CCN(C(=S)SCCC(C#N)(c3ccccc3)c3ccccc3)CC1)N=C[C@@H]1CCCN1C2=O,0.178% (active)
7,COc1ccc2cc(-c3ccc(-c4ccc(C(=N)N)s4)s3)ccc2c1,36.5%
8,CCc1ccc(CCC(=O)Nc2ncc(Cc3ccccc3)s2)o1,-40% (active)
9,COc1ccc(N(C)c2ncnc3occ(C)c23)cc1,-34.9% (active)
10,CC(C)OC(=O)Nc1cc(F)c(F)cc1F,98.6%
11,Cc1ccc(-c2nc(SCC(=O)Nc3nc(-c4ccc(Cl)cc4)cs3)[nH]c(=O)c2C#N)cc1,111%
12,COc1cc(/C=C/C(=O)N2CCC=CC2=O)cc(OC)c1OC,-13.1% (active)
13,O=S(c1ccccc1)c1ccc2nnnn2n1 (centres undefined),42.5%
14,CCCc1cc(C(N)=S)ccn1,103%
15,N=C(N)c1ccc(S(N)(=O)=O)cc1,94.9%
16,Cc1ccc(C(CC(=O)O)c2c(C)[nH][nH]c2=O)cc1 (centres undefined),98.8%
17,O=C(Nc1ccc(-n2ccc3c(NC(=O)c4ccccc4)ncnc32)cc1)c1ccc(Cl)c(C(F)(F)F)c1,34.6%
18,CCCCCCCCCCCCCCCCCCOCC(COCCOCC[N+]1(CCCCCC(=O)[O-])CCCC1)Oc1ncccn1 (centres undefined),-32.2% (active)
19,CC1(C)N=c2cc3c(cc2N1c1ccc(Cl)cc1)=Nc1ccccc1N3c1ccc(Cl)cc1,-40.4% (active)
20,CC1OC(n2c3ccccc3c3c4c(c5c6ccccc6[nH]c5c32)C(=O)N(CCN2CCOCC2)C4=O)CC(O)C1O (centres undefined),24.3%

row,Compound,growth
1,c1ccc2cc(Cn3c[n+](Cc4ccc5ccccc5c4)c4ccccc43)ccc2c1,-66.3% (active)
2,C#CCOC(=O)C(N)CSSCC(N)C(=O)O (centres undefined),120%
3,Nc1nc2ccc(-c3nc4ccc5[nH]ncc5c4c4c3CCC4)cc2s1,30.2%
4,COc1cc(-c2cc(C(=O)N3CCN(C(=O)c4ccccc4NCc4ccco4)CC3)nc3cc(-c4ccccc4)nn23)cc(OC)c1OC,11.6%
5,COc1ccc(/C=C2\CN(Cc3cn(CCCNc4ccnc5cc(Cl)ccc45)nn3)C/C(=C\c3ccc(OC)c(OC)c3)C2=O)cc1OC,-38% (active)
6,Cc1ccc(S(=O)(=O)N(CCC(=O)O)c2ccccc2)cc1,92.1%
7,CCCCCCCCCCCCC1CCC/C=C\CCC(=O)O1 (centres undefined),88.6%
8,COc1c(O)cc2oc3cc(O[C@@H]4OC(C)[C@@H](O)[C@H](O)C4O)c(CC=C(C)C)c(O)c3c(=O)c2c1CC=C(C)C (some centres undefined),90.4%
9,COC(=O)c1cc(Br)ccc1O,97.8%
10,CCCCCCCC(=O)Nc1nc2[nH]c(CN3CCN(Cc4cccc(I)c4)CC3)c(CN3CCN(Cc4cccc(I)c4)CC3)c2c(=O)[nH]1,-49.3% (active)
11,Nc1n[nH]c2cccc(C#Cc3cccc(NC(=O)c4cc(N5CCOCC5)cc(C(F)(F)F)c4)c3)c12,10.6%
12,Nc1n[nH]c2cccc(C#Cc3cccc(C(=O)Nc4cc(CN5CCOCC5)cc(C(F)(F)F)c4)c3)c12,16.6%
13,C#C[C@]1(O)CC[C@H]2[C@@H]3CC=C4c5nc(Nc6ccccc6[N+](=O)[O-])sc5CC[C@]4(C)[C@H]3CC[C@@]21C,77.7%
14,COc1ccc(-c2cn(Cc3cc4ccccc4s3)nn2)cc1OCCN1CCCCC1,77%
15,COc1ccc2c(OCc3nnc4ccc(-c5ccccc5)nn34)ccnc2c1,106% [2.5 µM]
16,O=c1ccn(C2CC(O)C(COC(c3ccccc3)(c3ccccc3)c3ccccc3)O2)c(=O)[nH]1 (centres undefined),10.1% [100 µM]
17,CC(=O)c1sc2c(c1OC(=O)c1ccc(Cl)cc1Cl)c(=O)n(-c1ccccc1)c(=S)n2-c1ccccc1,-31.9% (active)
18,O=S(=O)(c1ccccc1)N1CCCN(c2nc(-c3ccccc3)nc3nc(-c4ccccc4)oc23)CC1,102%
19,COc1ccccc1NC(=O)Nc1ccc(-c2nc3ccccc3o2)cc1,88.5%
